Several values for one entry are separate records, joined by “and”; a condition that tells them apart may be missing. Identical values can stand only once. Screen size: about 5,500 compounds; about 2,000 (36%) were called active. Another 18% or so got no clear call; they are omitted. Rule as the data show it: active = normalized growth mostly below about 0.91 (no sharp cut-off); inconclusive = no clear call, values can overlap the other calls; inactive = mostly above about 0.92. The list shows a part of the results.
Test: chemical genetic growth profiling, strain panel (AID 1159580);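 also: tested at 20 µM; growth read once vehicle control cultures reached saturation at 30 °C; 1 = growth at the plate median or of vehicle wells; lower values mean less growth of the strain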
Conditions: S. cerevisiae deletion strains, growth OD

Measured: normalized growth

NCCCS(=O)(=O)O
inactive: locus YAL013W, strain DEP1, stronger effect = lower value 0.978 and 1.01 | locus YAL021C, strain ccr4, stronger effect = lower value 1 | locus YAL026C, strain drs2, stronger effect = lower value 1.04 | locus YAL030W, strain snc1, stronger effect = lower value 1.02 | locus YAL040C, strain CLN3, stronger effect = lower value 1.01 | locus YBL061C, strain skt5, stronger effect = lower value 1.02 | locus YBR009C, strain hhf1, stronger effect = lower value 1.02 | locus YBR021W, strain FUR4, stronger effect = lower value 1 | locus YBR023C, strain chs3, stronger effect = lower value 1.03 | locus YBR171W, strain sec66, stronger effect = lower value 1.02 | locus YBR229C, strain ROT2, stronger effect = lower value 0.955 | locus YBR231C, strain swc5, stronger effect = lower value 1.01 | locus YBR279W, strain paf1, stronger effect = lower value 1.01 | locus YCL011C, strain gbp2, stronger effect = lower value 1.02 | locus YCL016C, strain dcc1, stronger effect = lower value 1.01 | locus YCL029C, strain bik1, stronger effect = lower value 0.991 | locus YCL061C, strain MRC1, stronger effect = lower value 1.02 | locus YCL069W, strain vba3, stronger effect = lower value 1.02 | locus YCR088W, strain abp1, stronger effect = lower value 1.02 | locus YDL005C, strain med2, stronger effect = lower value 1.05 | locus YDL035C, strain GPR1, stronger effect = lower value 0.988 | locus YDL040C, strain nat1, stronger effect = lower value 1.01 | locus YDL074C, strain BRE1, stronger effect = lower value 1.03 | locus YDL101C, strain DUN1, stronger effect = lower value 0.982 | locus YDL134C, strain PPH21, stronger effect = lower value 0.985 | locus YDL185W, strain tfp1, stronger effect = lower value 0.982 | locus YDL192W, strain arf1, stronger effect = lower value 0.984 | locus YDR001C, strain nth1, stronger effect = lower value 1.02 | locus YDR069C, strain doa4, stronger effect = lower value 1.01 | locus YDR101C, strain arx1, stronger effect = lower value 0.999 | locus YDR137W, strain rgp1, stronger effect = lower value 1.03 | locus YDR150W, strain NUM1, stronger effect = lower value 0.964 and 1.02 | locus YDR159W, strain sac3, stronger effect = lower value 1.01 | locus YDR162C, strain NBP2, stronger effect = lower value 0.982 | locus YDR195W, strain ref2 1.02 | locus YDR297W, strain sur2, stronger effect = lower value 1.02 | locus YDR318W, strain mcm21, stronger effect = lower value 1 | locus YDR334W, strain swr1, stronger effect = lower value 1.03 | locus YDR335W, strain msn5, stronger effect = lower value 1.02 | locus YDR388W, stronger effect = lower value 0.997 | locus YDR392W, strain spt3, stronger effect = lower value 0.936 | locus YDR502C, strain sam2, stronger effect = lower value 0.982 | locus YEL003W, strain gim4, stronger effect = lower value 1.02 | locus YEL037C, strain rad23, stronger effect = lower value 1.02 | locus YEL061C, strain CIN8 (second series), stronger effect = lower value 1.03 | locus YEL061C, strain CIN8, stronger effect = lower value 0.981 | locus YER002W, strain NOP16, stronger effect = lower value 1.01 | locus YER015W, strain faa2, stronger effect = lower value 0.994 | locus YER016W, strain bim1, stronger effect = lower value 1.03 | locus YER110C, stronger effect = lower value 0.961 | locus YER111C, strain swi4, stronger effect = lower value 1.03 | locus YER155C, strain BEM2 (second series), stronger effect = lower value 1.02 | locus YER155C, strain BEM2, stronger effect = lower value 0.988 | locus YER167W, strain BCK2, stronger effect = lower value 1 | locus YFR010W, strain ubp6, stronger effect = lower value 1.04 | locus YGL078C, strain dbp3, stronger effect = lower value 0.977 | locus YGL086W, strain mad1, stronger effect = lower value 0.98 | locus YGL167C, strain pmr1, stronger effect = lower value 1.02 | locus YGL173C, strain kem1, stronger effect = lower value 1.03 | locus YGL227W, strain vid30, stronger effect = lower value 1.03 | locus YGL240W, strain doc1, stronger effect = lower value 1 | locus YGL248W, strain PDE1, stronger effect = lower value 0.985 | locus YGL253W, strain hxk2, stronger effect = lower value 1.04 | locus YGR078C, strain PAC10, stronger effect = lower value 1 | locus YGR135W, strain pre9, stronger effect = lower value 0.977 | locus YGR229C, strain SMI1, stronger effect = lower value 1 | locus YGR252W, strain gcn5, stronger effect = lower value 0.908 | locus YHR013C, strain ard1, stronger effect = lower value 1.02 | locus YHR027C, strain rpn1, stronger effect = lower value 1.03 | locus YHR030C, strain SLT2, stronger effect = lower value 0.984 and 1.01 | locus YHR079C, strain IRE1 (second series), stronger effect = lower value 0.989 | locus YHR079C, strain IRE1, stronger effect = lower value 0.996 | locus YHR094C, strain hxt1, stronger effect = lower value 0.999 | locus YHR129C, strain ARP1, stronger effect = lower value 0.989 | locus YHR142W, strain chs7, stronger effect = lower value 1.06 | locus YHR200W, strain rpn10, stronger effect = lower value 0.993 | locus YIL066C, strain RNR3, stronger effect = lower value 0.975 | locus YIL073C, strain SPO22, stronger effect = lower value 0.985 | locus YIL125W, strain kgd1, stronger effect = lower value 0.981 | locus YIR030C, strain dcg1, stronger effect = lower value 0.985 | locus YJL092W, strain hpr5, stronger effect = lower value 1.03 | locus YJL095W, strain BCK1 (second series), stronger effect = lower value 1.02 | locus YJL095W, strain BCK1, stronger effect = lower value 1.03 and 1.01 | locus YJL115W, strain asf1, stronger effect = lower value 1.03 | locus YJL129C, strain trk1, stronger effect = lower value 1.05 | locus YJL134W, strain LCB3, stronger effect = lower value 0.985 | locus YJL154C, strain vps35, stronger effect = lower value 1.02 | locus YJL164C, strain tpk1, stronger effect = lower value 1.01 | locus YJL166W, strain qcr8, stronger effect = lower value 1.02 | locus YJL168C, strain set2, stronger effect = lower value 0.996 | locus YJL187C, strain SWE1 (second series), stronger effect = lower value 0.983 | locus YJR043C, strain POL32, stronger effect = lower value 1.02 | locus YJR066W, strain TOR1, stronger effect = lower value 0.984 | locus YJR075W, strain HOC1, stronger effect = lower value 0.995
